In all, about 5,500 compounds went through this assay and about 2,000 (36%) were called active. About 18% were inconclusive and are not listed. Rule as the data show it: active = normalized growth mostly below about 0.91 (no sharp cut-off); inconclusive = no clear call, values can overlap the other calls; inactive = mostly above about 0.92. Some of the results follow.
Assay: chemical genetic growth profiling, strain panel (AID 1159580);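 also: tested at 20 µM; growth read once vehicle control cultures reached saturation at 30 °C; 1 = growth at the plate median or of vehicle wells; lower values mean less growth of the strain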
Settings: S. cerevisiae deletion strains, growth OD

Measured: normalized growth

C#CCN1C(C)=C(C(=O)OC)C(c2cccc([N+](=O)[O-])c2)C(C(=O)OCC)=C1C (stereo not given)
inactive: locus YAL013W, strain DEP1, stronger effect = lower value 1.01 | locus YAL040C, strain CLN3, stronger effect = lower value 0.971 | locus YCL061C, strain MRC1 (second series), stronger effect = lower value 1 | locus YDR363W, strain ESC2, stronger effect = lower value 1.01 | locus YER002W, strain NOP16, stronger effect = lower value 1.02 | locus YGR078C, strain PAC10, stronger effect = lower value 0.996 | locus YMR263W, strain SAP30, stronger effect = lower value 1.02 | locus YMR307W, strain GAS1, stronger effect = lower value 0.998 | locus YNL128W, strain TEP1, stronger effect = lower value 1.03 | locus YNL153C, strain GIM3, stronger effect = lower value 0.988 | locus YNL175C, strain NOP13, stronger effect = lower value 1.04 | locus YNL197C, strain WHI3, stronger effect = lower value 1.03 | locus YNL224C, strain SQS1, stronger effect = lower value 1 | locus YNL322C, strain KRE1, stronger effect = lower value 1 | locus YOR083W, strain WHI5 (second series), stronger effect = lower value 1.04

Source: PubChem BioAssay AID1159580 (chemical genetic matrix, 2015)
